{"source": "PubChem BioAssay AID430", "about": "(Sanford-Burnham Center for Chemical Genomics, 2006)", "note": "Out of some 63,000 compounds screened, about 1,100 (1.7%) were called active. For the sample, actives were picked, then their nearest neighbours and some compounds at random. Entries with a potency or affinity are not part of this list. Values without a mark were called inactive. Rule as the data show it: active = cytotoxicity above about 50%; inactive = the rest."}
{"assay": "cytotoxicity in HPDE-C7 cells, cell-based, fluorescence, HTS (AID 430);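 also: cells exposed to compound for 48 hours before viability readout; 0% = vehicle and 100% = reference cytotoxic drug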", "conditions": "HPDE-C7 pancreatic duct cells viability, at 10 µM, stronger effect = higher value"}
{"compound": "Cn1c(C(=O)N2CCCC2)cc2c(=O)n(C)c3ccccc3c21", "cytotoxicity": "14.1%"}
{"compound": "O=C(O)C1C2CCC(O2)C1C(=O)NCCC1=CCCCC1", "note": "(stereo unspecified)", "cytotoxicity": "21.4%"}
{"compound": "NC(=O)CSc1nnc2sc3ccccc3n12", "cytotoxicity": "3.6%"}
{"compound": "CCCCCC1CCC(C(=O)O)CC1", "note": "(stereo unspecified)", "cytotoxicity": "-12.7%"}
{"compound": "CCOC(=O)Nc1sc(=S)n(C)c1C", "cytotoxicity": "-8.2%"}
{"compound": "COc1ccc(S(=O)(=O)Cc2ccc(C(=O)N3CCN(c4cccc(C)c4C)CC3)o2)cc1", "cytotoxicity": "57% (active)"}
{"compound": "CCOc1nc(-c2ccccc2)ccc1-c1noc(-c2ccncc2)n1", "cytotoxicity": "5.2%"}
{"compound": "CCCn1c(CN2CCN(C(=O)OCC)CC2)nc2c1c(=O)n(C)c(=O)n2C", "cytotoxicity": "-8.2%"}
{"compound": "O=C(NC1CCCCC1)C(c1ccc(F)cc1)N(Cc1ccco1)C(=O)Cn1nnc2ccccc21", "note": "(stereo unspecified)", "cytotoxicity": "-13.1%"}
{"compound": "Cc1cccc(OCC(O)Cn2c(-n3nc(C)cc3C)nc3c2c(=O)[nH]c(=O)n3C)c1", "note": "(stereo unspecified)", "cytotoxicity": "-2.9%"}
{"compound": "CCc1cc(-c2[nH]ncc2-c2ccc3c(c2)OCO3)c(O)cc1O", "cytotoxicity": "46.1%"}
{"compound": "CC(=O)OCCNc1cc(N2CCN(C)CC2)c2noc3c2c1C(=O)c1ccccc1-3", "cytotoxicity": "7.3%"}
{"compound": "CCOC(=O)c1sc2c(c1C)c(=O)c(C(=O)OCC)cn2CC", "cytotoxicity": "1.7%"}
{"compound": "CN(C)CCCNc1ncnc2c1cnn2-c1ccccc1", "cytotoxicity": "-5.5%"}
{"compound": "CCOC(=O)C1=C(C)NC(C)=C(C(=O)OCC)C1C(=O)OCC(=O)N1CCC(C)CC1", "cytotoxicity": "0%"}
{"compound": "Cc1cccc(-c2noc(CN(C(=O)CCc3ccccc3)C(C)C)n2)c1", "cytotoxicity": "-16.1%"}
{"compound": "COc1ccccc1-n1c(SC)nc(O)cc1=O", "cytotoxicity": "4.6%"}
{"compound": "COc1ccccc1NC(=O)C1(C)Cc2ccccc2C(=O)O1", "note": "(stereo unspecified)", "cytotoxicity": "10.1%"}
{"compound": "CCOC(=O)c1sc(NC(=O)c2cc3c(C)nn(-c4ccccc4)c3s2)nc1C", "cytotoxicity": "4%"}
{"compound": "O=C(CSc1nnc(C23CC4CC(CC(C4)C2)C3)o1)Nc1ccc(N2CCOCC2)c(Cl)c1", "cytotoxicity": "-10%"}
{"compound": "CCOC(=O)c1cccc(C(=O)OCC)n1", "cytotoxicity": "-1%"}
{"compound": "CN1CCN(Cc2nc3c(c(=O)[nH]c(=O)n3C)n2Cc2c(F)cccc2Cl)CC1", "cytotoxicity": "-13.5%"}
{"compound": "O=C(CSc1nnc(-c2ccc(Cl)cc2)n1Cc1ccco1)c1cccs1", "cytotoxicity": "-6.2%"}
{"compound": "CN(C)CCN(Cc1ccccc1)c1ccnc(N(C)C)c1C#N", "cytotoxicity": "-24.4%"}
{"compound": "O=C(Nc1cccnc1)c1cc2nc(C3CC3)cc(C(F)(F)F)n2n1", "cytotoxicity": "-15.8%"}
{"compound": "O=C(COc1cccc2cccnc12)Nc1nccs1", "cytotoxicity": "8.2%"}
{"compound": "CNC(=O)NC(=O)CSc1cccc(C(F)(F)F)c1", "cytotoxicity": "-6.3%"}
{"compound": "O=C(O)c1cc(S(=O)(=O)N2CCCCCC2)ccc1Cl", "cytotoxicity": "-1.3%"}
{"compound": "CCn1c2c(c3cc(C(=O)O)ccc31)CCCC2=O", "cytotoxicity": "-6.9%"}
{"compound": "CCOc1ccc(-c2n[nH]c(C)c2-c2ccccc2OC)c(O)c1", "cytotoxicity": "-12.5%"}
{"compound": "COc1cccc(-c2nc(N3CCCCC3)c3ccccc3n2)c1O", "cytotoxicity": "-7.5%"}
{"compound": "CCOC(=O)c1[nH]c(C)c(C(=O)N2CCc3ccccc32)c1C", "cytotoxicity": "58.8% (active)"}
{"compound": "COc1c(Cl)cc(Cl)cc1/C=N/n1cnnc1", "cytotoxicity": "-1.3%"}
{"compound": "CCOc1ccc(-c2[nH]ncc2-c2ccc(OC)c(OC)c2)c(O)c1", "cytotoxicity": "53.7% (active)"}
{"compound": "Cc1cccn2c(=O)c3cc(C(=O)N4c5ccccc5CC4C)n(C)c3nc12", "note": "(stereo unspecified)", "cytotoxicity": "87.3% (active)"}
{"compound": "O=C(O)c1c(-c2ccccc2)c2oc3ccccc3c2[nH]c1=O", "cytotoxicity": "89.7% (active)"}
{"compound": "N#Cc1c(N)nc2c(c1N)CC(=O)N2c1ccccc1-c1ccccc1", "cytotoxicity": "0.1%"}
{"compound": "COc1ccc(-c2[nH]ncc2-c2cnc(C)s2)c(O)c1", "cytotoxicity": "6.4%"}
{"compound": "C(=C\\c1ccccc1)/CN1CCN(C(c2ccccc2)c2ccccc2)CC1", "cytotoxicity": "13%"}
{"compound": "COc1ccc(S(=O)(=O)N2CC(C)N(S(=O)(=O)c3ccc(OC)cc3)CC2C)cc1", "note": "(stereo unspecified)", "cytotoxicity": "-4.1%"}
{"compound": "Cc1ccc(S(=O)(=O)NCC(C)NS(=O)(=O)c2ccc(C)cc2)cc1", "note": "(stereo unspecified)", "cytotoxicity": "-44.3%"}
{"compound": "CCNc1c2c3c(cccc3n(C)c1=O)C(=O)c1ccccc1-2", "cytotoxicity": "53.8% (active)"}
{"compound": "COc1ccc2c(c1)C=CC1(O2)N(CCO)c2ccccc2C1(C)C", "note": "(stereo unspecified)", "cytotoxicity": "32.6%"}
{"compound": "Cc1ccc(Cl)cc1N1CCN(Cc2nnnn2C2CCCCC2)CC1", "cytotoxicity": "-16%"}
{"compound": "CCOCCCNC(=O)C(c1ccc(Cl)cc1)N1CCN(C(=O)c2ccco2)CC1", "note": "(stereo unspecified)", "cytotoxicity": "-11.6%"}
{"compound": "O=S(=O)(c1ccc(S(=O)(=O)N2CCCC2)cc1)N1CCCCCC1", "cytotoxicity": "-7.3%"}
{"compound": "C=CCn1c(SCC(=O)Nc2cccc(C(=O)OC)c2)nnc1C(C)NC(=O)c1cccs1", "note": "(stereo unspecified)", "cytotoxicity": "-5%"}
{"compound": "CCc1ccc(-c2nc(CN3CCC(C(=O)NCCN(CC)c4ccccc4)CC3)c(C)o2)cc1", "cytotoxicity": "47.3%"}
{"compound": "CC(C)(C)c1ccccc1OCCCCCNCCO", "cytotoxicity": "9.8%"}
{"compound": "Cc1cc(C)c2ccc(C)[n+]([O-])c2c1O", "cytotoxicity": "-4.9%"}
{"compound": "CCOc1ccccc1NC(=O)CSc1nnc(CNC(=O)c2ccco2)o1", "cytotoxicity": "6.4%"}
